# Laboratory results reported in PubChem BioAssay AID623891 (Vanderbilt Specialized Chemistry Center, 2012).
# Calls of active or inactive are those of the source.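 Rule for the calls: active = fold shift of 2 or more as potentiator, or 0.5 or less as blocker, so actives lie on both sides; inactive = fold shift between 0.5 and 2.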
# Biological target: Metabotropic glutamate receptor 6 (Homo sapiens) (UniProt O15303)
# Assay: off-target activity at human mGlu6, profiling panel, selectivity assay for mGlu4 lead optimization, cell-based, thallium flux (AID 623891)
# Conditions: mGlu6 cells, glutamate CRC fold shift, at 10 µM
# Metabotropic glutamate receptor 6 (Homo sapiens), sequence (O15303 whole entry, looked up): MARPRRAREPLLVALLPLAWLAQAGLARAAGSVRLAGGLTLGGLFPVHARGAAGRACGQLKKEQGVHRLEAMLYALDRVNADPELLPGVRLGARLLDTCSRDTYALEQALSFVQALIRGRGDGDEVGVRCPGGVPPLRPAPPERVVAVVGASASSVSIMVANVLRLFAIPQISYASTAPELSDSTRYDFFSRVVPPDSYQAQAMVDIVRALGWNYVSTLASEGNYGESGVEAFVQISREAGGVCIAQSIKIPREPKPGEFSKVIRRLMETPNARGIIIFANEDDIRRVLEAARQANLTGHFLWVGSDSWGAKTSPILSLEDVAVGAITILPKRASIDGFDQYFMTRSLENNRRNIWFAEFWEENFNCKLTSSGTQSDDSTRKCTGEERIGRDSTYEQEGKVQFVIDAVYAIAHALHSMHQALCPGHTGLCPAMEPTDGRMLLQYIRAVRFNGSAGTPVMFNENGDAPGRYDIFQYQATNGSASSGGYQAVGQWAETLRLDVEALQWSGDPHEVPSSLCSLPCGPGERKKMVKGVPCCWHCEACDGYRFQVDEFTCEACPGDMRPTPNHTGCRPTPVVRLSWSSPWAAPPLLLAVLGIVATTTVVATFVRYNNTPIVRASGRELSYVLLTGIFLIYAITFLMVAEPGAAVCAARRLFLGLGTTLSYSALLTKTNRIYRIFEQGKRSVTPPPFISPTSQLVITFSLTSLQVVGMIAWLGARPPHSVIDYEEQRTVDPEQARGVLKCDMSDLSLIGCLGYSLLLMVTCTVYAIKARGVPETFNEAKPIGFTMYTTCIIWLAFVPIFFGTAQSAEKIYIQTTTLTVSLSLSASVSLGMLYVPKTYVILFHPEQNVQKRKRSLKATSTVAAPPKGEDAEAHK
smiles,measurement,value
O=C(Nc1cccc(Cl)c1)c1ccccn1,fold shift,4.27 (active)
